# In PubChem BioAssay AID1508601 (ICCB-Longwood Screening Facility, Harvard Medical School, 2020):
# Values joined by “and” are separate entries in the source; they are usually repeats but may differ in a detail not shown here. Equal values may be shown once. Out of some 5,700 compounds screened, about 85 (1%) were called active. The sample holds actives, similar compounds and a random draw of the others, so the mix is not that of the screen. Cut-off read from the data, not from the text of the source: active = p53-positive nuclei above about 36% (passing the limit was not always enough); inactive = the rest.
# Experiments:
# [1] = nuclear p53 accumulation, HPV+ cells – imaging, p53-positive nuclei imaging, 24 h, 48 h (AID 1508601); conditions: 24/48 h
# [2] = target: Cellular tumor antigen p53 (Homo sapiens) (UniProt P04637); test: as above; conditions: 24/48 h, stronger effect = higher value
# Chain of Cellular tumor antigen p53 (Homo sapiens) (P04637 whole entry, looked up): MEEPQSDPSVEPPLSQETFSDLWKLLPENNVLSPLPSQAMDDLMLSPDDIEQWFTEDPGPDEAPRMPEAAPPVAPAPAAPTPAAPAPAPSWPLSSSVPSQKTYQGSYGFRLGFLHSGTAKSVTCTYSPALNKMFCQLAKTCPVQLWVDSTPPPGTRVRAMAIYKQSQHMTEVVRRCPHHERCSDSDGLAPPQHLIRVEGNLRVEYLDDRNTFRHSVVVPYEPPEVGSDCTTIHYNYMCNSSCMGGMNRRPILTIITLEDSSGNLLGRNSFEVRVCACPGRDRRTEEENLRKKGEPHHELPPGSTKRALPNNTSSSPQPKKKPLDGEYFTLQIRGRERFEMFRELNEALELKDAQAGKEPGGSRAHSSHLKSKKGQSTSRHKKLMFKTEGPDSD
# [3] = measured here: cell number at 24 h, concentration not given here
# [4] = measured here: cell number at 48 h, concentration not given here
# [5] = measured here: p53 positive nuclei at 24 h, concentration not given here
# [6] = measured here: cell number at 24 h, Library stock concentration: 3.33 mM
# [7] = measured here: cell number at 48 h, Library stock concentration: 3.33 mM
# [8] = Library stock concentration: 3.33 mM
# [9] = measured here: p53 positive nuclei at 24 h, Library stock concentration: 3.33 mM
# [10] = measured here: cell number at 24 h, Library stock concentration: 10 mM
# [11] = measured here: cell number at 48 h, Library stock concentration: 10 mM
# [12] = Library stock concentration: 10 mM
# [13] = measured here: p53 positive nuclei at 24 h, Library stock concentration: 10 mM
# [14] = measured here: cell number at 24 h, Library stock concentration: 46 uM
# [15] = measured here: cell number at 24 h, Library stock concentration: 278 uM
# [16] = measured here: cell number at 24 h, Library stock concentration: 1.67 mM
# [17] = measured here: cell number at 48 h, Library stock concentration: 46 uM
# [18] = measured here: cell number at 48 h, Library stock concentration: 278 uM
# [19] = measured here: cell number at 48 h, Library stock concentration: 1.67 mM
# [20] = Library stock concentration: 46 uM
# [21] = Library stock concentration: 278 uM
# [22] = Library stock concentration: 1.67 mM
# [23] = measured here: p53 positive nuclei at 24 h, Library stock concentration: 46 uM
# [24] = measured here: p53 positive nuclei at 24 h, Library stock concentration: 278 uM
# [25] = measured here: p53 positive nuclei at 24 h, Library stock concentration: 1.67 mM
smiles,measurement,setting,value
C[C@H]1O[C@@H](O[C@H]2[C@@H](O)C[C@H](O[C@H]3[C@@H](O)C[C@H](O[C@H]4CC[C@]5(C)C6CC[C@]7(C)[C@@H](C8=CC(=O)OC8)CC[C@]7(O)C6CC[C@@H]5C4)O[C@@H]3C)O[C@@H]2C)C[C@H](O)[C@@H]1O (stereo partly drawn),"nuclei count, normalised",[1]; [3],49%
same,"nuclei count, normalised",[1]; [4],31%
same,"p53-positive nuclei, normalised",[2]; concentration not given here,16.9% (inactive)
same,"p53-positive nuclei, normalised",[2]; [5],3.09%
CC(C)OC(=O)CCC/C=C\C[C@@H]1[C@@H](/C=C/[C@@H](O)CCc2ccccc2)[C@H](O)C[C@@H]1O,"nuclei count, normalised",[1]; [3],106%
same,"nuclei count, normalised",[1]; [4],105%
same,"p53-positive nuclei, normalised",[2]; concentration not given here,0.0477% (inactive)
same,"p53-positive nuclei, normalised",[2]; [5],-0.0131%
CCN(CC)C(=O)[C@]1(c2ccccc2)CC1CN (stereo partly drawn),"nuclei count, normalised",[1]; [6],107%
same,"nuclei count, normalised",[1]; [7],99.9%
same,"p53-positive nuclei, normalised",[2]; [8],-0.0572% (inactive)
same,"p53-positive nuclei, normalised",[2]; [9],-0.236%
COc1cccc(CN2CCN(c3ccc4cccc(OC)c4n3)CC2)c1,"nuclei count, normalised",[1]; [3],109%
same,"nuclei count, normalised",[1]; [4],114%
same,"p53-positive nuclei, normalised",[2]; concentration not given here,0.13% (inactive)
same,"p53-positive nuclei, normalised",[2]; [5],0.279%
O=C(O)CCC/C=C\C[C@@H]1[C@@H](/C=C/[C@H](O)CCc2ccccc2)[C@H](O)C[C@@H]1O,"nuclei count, normalised",[1]; [3],107%
same,"nuclei count, normalised",[1]; [4],108%
same,"p53-positive nuclei, normalised",[2]; concentration not given here,-0.104% (inactive)
same,"p53-positive nuclei, normalised",[2]; [5],-0.0183%
O=C(O)CCCC=CCC1C(O)CC(O)C1C=CC(O)COc1cccc(Cl)c1 (stereo not drawn),"nuclei count, normalised","[1]; measured here: cell number at 24 h, Library stock concentration: 80 uM",91.3%
same,"nuclei count, normalised","[1]; measured here: cell number at 24 h, Library stock concentration: 400 uM",83%
same,"nuclei count, normalised","[1]; measured here: cell number at 24 h, Library stock concentration: 2 mM",71%
same,"nuclei count, normalised",[1]; [10],62.6%
same,"nuclei count, normalised","[1]; measured here: cell number at 48 h, Library stock concentration: 80 uM",91.4%
same,"nuclei count, normalised","[1]; measured here: cell number at 48 h, Library stock concentration: 400 uM",86.3%
same,"nuclei count, normalised","[1]; measured here: cell number at 48 h, Library stock concentration: 2 mM",76.4%
same,"nuclei count, normalised",[1]; [11],62.3%
same,"p53-positive nuclei, normalised",[2]; Library stock concentration: 80 uM,-0.163% (inactive)
same,"p53-positive nuclei, normalised",[2]; Library stock concentration: 400 uM,-0.108% (inactive)
same,"p53-positive nuclei, normalised",[2]; Library stock concentration: 2 mM,0.08% (inactive)
same,"p53-positive nuclei, normalised",[2]; [12],0.269% (inactive)
same,"p53-positive nuclei, normalised","[2]; measured here: p53 positive nuclei at 24 h, Library stock concentration: 80 uM",0.18%
same,"p53-positive nuclei, normalised","[2]; measured here: p53 positive nuclei at 24 h, Library stock concentration: 400 uM",0.0351%
same,"p53-positive nuclei, normalised","[2]; measured here: p53 positive nuclei at 24 h, Library stock concentration: 2 mM",0.0627%
same,"p53-positive nuclei, normalised",[2]; [13],-0.0194%
COC1=C2CC(C)CC(OC)C(O)C(C)C=C(C)C(OC(N)=O)C(OC)C=CC=C(C)C(=O)NC(=CC1=O)C2=O (stereo not drawn),"nuclei count, normalised",[1]; [6],40.1%
same,"nuclei count, normalised",[1]; [7],28.1%
same,"p53-positive nuclei, normalised",[2]; [8],-0.0882% (inactive)
same,"p53-positive nuclei, normalised",[2]; [9],-0.356%
CCCCCN=C(N)N/N=C/c1c[nH]c2ccc(OC)cc12,"nuclei count, normalised",[1]; [3],107%
same,"nuclei count, normalised",[1]; [4],112% and 109%
same,"p53-positive nuclei, normalised",[2]; concentration not given here,-0.135% (inactive) and -0.2% (inactive)
same,"p53-positive nuclei, normalised",[2]; [5],0.0257% and -0.191%
CC1C[C@H]2[C@@H]3CCC4=CC(=O)C=C[C@]4(C)[C@@H]3C(=O)C[C@]2(C)[C@]1(O)C(=O)CO (stereo partly drawn),"nuclei count, normalised",[1]; [6],104%
same,"nuclei count, normalised",[1]; [7],88.5%
same,"p53-positive nuclei, normalised",[2]; [8],1.05% (inactive)
same,"p53-positive nuclei, normalised",[2]; [9],1.05%
CN(CCC(Oc1ccc(-c2ccccc2)cc1)c1ccc(F)cc1)CC(=O)O (stereo not drawn),"nuclei count, normalised",[1]; [14],112%
same,"nuclei count, normalised",[1]; [15],111%
same,"nuclei count, normalised",[1]; [16],107%
same,"nuclei count, normalised",[1]; [10],115%
same,"nuclei count, normalised",[1]; [17],109%
same,"nuclei count, normalised",[1]; [18],113%
same,"nuclei count, normalised",[1]; [19],104%
same,"nuclei count, normalised",[1]; [11],110%
same,"p53-positive nuclei, normalised",[2]; [20],-0.199% (inactive)
same,"p53-positive nuclei, normalised",[2]; [21],-0.17% (inactive)
same,"p53-positive nuclei, normalised",[2]; [22],0.114% (inactive)
same,"p53-positive nuclei, normalised",[2]; [12],-0.129% (inactive)
same,"p53-positive nuclei, normalised",[2]; [23],-0.152%
same,"p53-positive nuclei, normalised",[2]; [24],-0.0916%
same,"p53-positive nuclei, normalised",[2]; [25],-0.153%
same,"p53-positive nuclei, normalised",[2]; [13],-0.0944%
O=C1CC(c2ccc([N+](=O)[O-])cc2)=NN1c1ccccc1,"nuclei count, normalised",[1]; [14],114%
same,"nuclei count, normalised",[1]; [15],115%
same,"nuclei count, normalised",[1]; [16],116%
same,"nuclei count, normalised",[1]; [10],117%
same,"nuclei count, normalised",[1]; [17],107%
same,"nuclei count, normalised",[1]; [18],109%
same,"nuclei count, normalised",[1]; [19],110%
same,"nuclei count, normalised",[1]; [11],106%
same,"p53-positive nuclei, normalised",[2]; [20],-0.127% (inactive)
same,"p53-positive nuclei, normalised",[2]; [21],0.0933% (inactive)
same,"p53-positive nuclei, normalised",[2]; [22],-0.137% (inactive)
same,"p53-positive nuclei, normalised",[2]; [12],-0.204% (inactive)
same,"p53-positive nuclei, normalised",[2]; [23],-0.0266%
same,"p53-positive nuclei, normalised",[2]; [24],0.0349%
same,"p53-positive nuclei, normalised",[2]; [25],0.0231%
same,"p53-positive nuclei, normalised",[2]; [13],0.0862%
CC(O)[C@H]1C(=O)N2C(C(=O)OCOC(=O)C(C)(C)C)=C(SC3CN(C4=NCCS4)C3)C(C)[C@@H]12 (stereo partly drawn),"nuclei count, normalised",[1]; [6],106%
same,"nuclei count, normalised",[1]; [7],101%
same,"p53-positive nuclei, normalised",[2]; [8],-0.0394% (inactive)
same,"p53-positive nuclei, normalised",[2]; [9],-0.252%
CC1(C)SC2C(NC(=O)C(NC(=O)N3CCNC3=O)c3ccccc3)C(=O)N2C1C(=O)O (stereo not drawn),"nuclei count, normalised",[1]; [6],118%
same,"nuclei count, normalised",[1]; [7],111%
same,"p53-positive nuclei, normalised",[2]; [8],-0.143% (inactive)
same,"p53-positive nuclei, normalised",[2]; [9],-0.242%
